Test results: PubChem BioAssay AID1159580 (chemical genetic matrix, 2015)
The campaign covered roughly 5,500 compounds. About 2,000 (36%) were called active. Another 18% or so got no clear call; they are omitted. Cut-off read from the data, not from the text of the source: active = normalized growth mostly below about 0.91 (no sharp cut-off); inconclusive = no clear call, values can overlap the other calls; inactive = mostly above about 0.92. This is one part of the list.

Experiment: chemical genetic growth profiling, strain panel (AID 1159580);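 note: tested at 20 µM; growth read once vehicle control cultures reached saturation at 30 °C; 1 = growth at the plate median or of vehicle wells; lower values mean less growth of the strain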
Settings: S. cerevisiae deletion strains, growth OD
[1] = locus YDL101C, strain DUN1, hits give low values
[2] = locus YHR030C, strain SLT2, hits give low values

Measured: normalized growth

CSC(=NNc1ccccc1)NC(=O)c1c(Cl)cccc1Cl
inactive: locus YAR019C, strain CDC15, hits give low values 0.972 | locus YBL105C, strain PKC1, hits give low values 0.967 | locus YBR135W, strain CKS1, hits give low values 0.967 | locus YBR136W, strain MEC1, hits give low values 0.972 | locus YBR160W, strain CDC28, hits give low values 0.967 | locus YDL017W, strain CDC7, hits give low values 0.981 | locus YDL028C, strain MPS1, hits give low values 0.975 | [1] 0.974 | locus YDL108W, strain KIN28, hits give low values 0.963 | locus YDL132W, strain cdc53, hits give low values 0.98 | locus YDL214C, strain PRR2, hits give low values 0.89 | locus YDR052C, strain DBF4, hits give low values 0.975 | locus YDR054C, strain cdc34, hits give low values 0.961 | locus YDR226W, strain ADK1, hits give low values 0.969 | locus YDR477W, strain SNF1, hits give low values 0.923 | locus YER123W, strain YCK3, hits give low values 0.812 | locus YER133W, strain GLC7, hits give low values 0.918 | locus YFL009W, strain cdc4, hits give low values 0.972 | locus YFL029C, strain CAK1, hits give low values 0.958 | locus YFR003C, strain YPI1, hits give low values 0.971 | locus YFR019W, strain FAB1, hits give low values 0.904 | locus YFR028C, strain CDC14, hits give low values 0.967 | locus YGR040W, strain KSS1, hits give low values 0.887 | locus YGR052W, strain FMP48, hits give low values 0.951 | locus YGR092W, strain DBF2, hits give low values 0.82 | [2] 0.909 | locus YHR079C, strain IRE1, hits give low values 0.896 | locus YHR082C, strain KSP1, hits give low values 0.938 | locus YHR205W, strain SCH9, hits give low values 0.921 | locus YIL147C, strain SLN1, hits give low values 0.975 | locus YJL095W, strain BCK1, hits give low values 0.902 | locus YJL128C, strain PBS2, hits give low values 0.945 | locus YJL157C, strain FAR1, hits give low values 0.886 | locus YJR016C, strain ILV3, hits give low values 0.966 | locus YJR066W, strain TOR1 (second series), hits give low values 0.904 | locus YJR066W, strain TOR1, hits give low values 0.968 | locus YKL048C, strain ELM1, hits give low values 0.882 | locus YKL067W, strain YNK1, hits give low values 0.892 | locus YKL101W, strain HSL1, hits give low values 0.867 | locus YKL193C, strain SDS22, hits give low values 0.969 | locus YKL203C, strain TOR2, hits give low values 0.969 | locus YLR133W, strain CKI1, hits give low values 0.872 | locus YLR403W, strain SFP1, hits give low values 0.897 | locus YML070W, strain DAK1, hits give low values 0.806 | locus YMR001C, strain CDC5, hits give low values 0.965 | locus YMR205C, strain PFK2 (second series), hits give low values 0.887 | locus YMR277W, strain FCP1, hits give low values 0.975 | locus YNL006W, strain LST8, hits give low values 0.97 | locus YNL020C, strain ARK1, hits give low values 0.88 | locus YNL161W, strain CBK1, hits give low values 0.979 | locus YNL183C, strain NPR1, hits give low values 0.927 | locus YNL207W, strain RIO2, hits give low values 0.97 | locus YNL222W, strain SSU72, hits give low values 0.961 | locus YNL307C, strain MCK1 (second series), hits give low values 0.817 | locus YOL078W, strain AVO1, hits give low values 0.968 | locus YOL136C, strain PFK27, hits give low values 0.842 | locus YOR061W, strain CKA2, hits give low values 0.798 | locus YOR119C, strain RIO1, hits give low values 0.961 | locus YOR231W, strain MKK1, hits give low values 0.82 | locus YOR329C, strain SCD5, hits give low values 0.976 | locus YPL031C, strain PHO85, hits give low values 0.917 | locus YPL153C, strain RAD53, hits give low values 0.91 | locus YPL204W, strain HRR25, hits give low values 0.906 | locus YPL209C, strain IPL1, hits give low values 0.972 | locus YPR025C, strain CCL1, hits give low values 0.968 | locus YPR106W, strain ISR1, hits give low values 0.955 | locus YPR111W, strain DBF20, hits give low values 0.948 | strain NNK1, hits give low values 0.964 | strain TSCII, hits give low values 0.968
active: locus YLR113W, strain HOG1, hits give low values 0.738 | locus YPL256C, strain CLN2, hits give low values 0.814

CSC(=NC(=O)c1c(Cl)cccc1Cl)SC
inactive: locus YDR150W, strain NUM1, hits give low values 0.992 | locus YMR263W, strain SAP30, hits give low values 0.931 | locus YNL128W, strain TEP1, hits give low values 0.928 | locus YPL055C, strain LGE1, hits give low values 0.919
active: locus YAL013W, strain DEP1, hits give low values 0.886 | locus YBR229C, strain ROT2, hits give low values 0.856 | [1] 0.866 | locus YDL134C, strain PPH21, hits give low values 0.782 | locus YEL061C, strain CIN8, hits give low values 0.781 | locus YGR078C, strain PAC10, hits give low values 0.912 | [2] 0.194 | locus YHR087W, strain rtc3, hits give low values 0.896 | locus YJL187C, strain SWE1, hits give low values 0.82 | locus YJR043C, strain POL32, hits give low values 0.904 | locus YJR075W, strain HOC1, hits give low values 0.776 | locus YLR039C, strain RIC1, hits give low values 0.284 | locus YLR058C, strain SHM2 (second series), hits give low values 0.924 | locus YLR085C, strain ARP6, hits give low values 0.332 | locus YLR262C, strain YPT6, hits give low values 0.275 | locus YML094W, strain GIM5, hits give low values 0.85 | locus YMR219W, strain ESC1, hits give low values 0.932 | locus YMR307W, strain GAS1, hits give low values 0.177 | locus YNL153C, strain GIM3, hits give low values 0.852 | locus YNL298W, strain CLA4 (second series), hits give low values 0.636 | locus YNL322C, strain KRE1, hits give low values 0.925 | locus YNR030W, strain Alg12, hits give low values 0.747 | locus YOL006C, strain TOP1, hits give low values 0.541 | locus YPL241C, strain CIN2, hits give low values 0.663 | locus YPR135W, strain CTF4, hits give low values 0.313
